This is an account of results in PubChem BioAssay (EPA / NIEHS).

By AC50 is commonly meant the concentration at which the activity in the assay is half-maximal.

What all share (conditions): mRNA level, 48 h; actives raise or lower the signal
Read-out in test [1]: Cytochrome P450 (CYP2B6), CYP2B6 (gene 1555)
Briefly: LTEA_HepaRG_CYP2B6: Life Technologies and Expression Analysis (LTEA) Assay for Cytochrome P450 (CYP2B6) using HepaRG (AID 2283481). The procedure, abridged:
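Using 48 h treatment of HepaRG cells in serum-free induction medium, concentrations spanned half-log steps from 100 uM in 0.5% DMSO vehicle. CYP2B6 mRNA induction or loss is scored by qRT-PCR against DMSO.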

Read-out in test [2]: Cytochrome P450 2C19 (Homo sapiens) (UniProt P33261)
Kind of test: LTEA_HepaRG_CYP2C19: Life Technologies and Expression Analysis (LTEA) Assay for CYP2C19 using HepaRG (AID 2283482). The procedure, abridged:
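Human HepaRG liver cells received test chemicals for 48 h (highest 100 uM, half-log dilutions in 0.5% DMSO). CYP2C19 mRNA induction or loss is read by multiplexed qRT-PCR and fitted in both directions versus vehicle.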

Read-out in another test: CYP2C8 (gene 1558)
Briefly: LTEA_HepaRG_CYP2C8: Life Technologies and Expression Analysis (LTEA) Assay for CYP2C8 using HepaRG (AID 2283483). The procedure, abridged:
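CYP2C8 expression measured by TaqMan qRT-PCR and normalized to three housekeeping genes. HepaRG cultures were treated for 48 h with an eight-point half-log series topping at 100 uM, vehicle 0.5% DMSO, duplicates; fitted both directions against DMSO.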

Read-out in the next test: CYP2C9 (gene 1559)
Kind of test: LTEA_HepaRG_CYP2C9: Life Technologies and Expression Analysis (LTEA) Assay for CYP2C9 using HepaRG (AID 2283484). In short, it runs like this: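 CYP2C9 transcript level, quantified by TaqMan qRT-PCR against three housekeeping genes, was fitted bidirectionally relative to 0.5% DMSO. HepaRG cultures were treated 48 h, in duplicate, at eight half-log concentrations topping at 100 uM.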

Read-out in the next test: CYP2E1 (gene 1571)
Briefly: LTEA_HepaRG_CYP2E1: Life Technologies and Expression Analysis (LTEA) Assay for CYP2E1 using HepaRG (AID 2283485). In short, it runs like this: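 Assay uses 48 h exposure of HepaRG hepatic cells, eight concentrations to 100 uM. Expression of CYP2E1 is quantified by TaqMan qRT-PCR with ACTB, GAPDH and POLR2A normalization; curves fitted in both directions relative to vehicle.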

Read-out in the next test: CYP4A11 (gene 1579)
Kind of test: LTEA_HepaRG_CYP4A11: Life Technologies and Expression Analysis (LTEA) Assay for CYP4A11 using HepaRG (AID 2283486). In short, it runs like this: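 Readout is CYP4A11 mRNA induction or suppression (qRT-PCR, ACTB/GAPDH/POLR2A normalization) in human HepaRG cells after 48 h chemical treatment, concentrations to 100 uM in 0.5% DMSO, fitted bidirectionally against vehicle.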

Read-out in test [3]: Cytochrome P450 3A4 (Homo sapiens) (UniProt P08684)
Kind of test: LTEA_HepaRG_CYP3A4: Life Technologies and Expression Analysis (LTEA) Assay for CYP3A4 using HepaRG (AID 2283487). The procedure, abridged:
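Differentiated HepaRG cells in serum-free induction medium exposed in duplicate for 48 h to 8 half-log concentrations up to 100 uM in 0.5% DMSO. CYP3A4 mRNA measured by qRT-PCR normalized to ACTB, GAPDH and POLR2A; bidirectional fit versus DMSO.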

Read-out in test [4]: DNA damage-inducible transcript 3 (DDIT3), DDIT3 (gene 1649)
Briefly: LTEA_HepaRG_DDIT3: Life Technologies and Expression Analysis (LTEA) Assay for DNA damage-inducible transcript 3 (DDIT3) using HepaRG (AID 2283488). In short, it runs like this: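 Eight-point concentration-response (100 uM highest, half-log dilutions) in HepaRG, 48 h, duplicate wells. Endpoint: qRT-PCR mRNA, normalized (ACTB, GAPDH, POLR2A), bidirectional fitting with DMSO as baseline.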

Read-out in test [5]: Pro-epidermal growth factor (Homo sapiens) (UniProt P01133)
Kind of test: LTEA_HepaRG_EGF: Life Technologies and Expression Analysis (LTEA) Assay for Epidermal growth factor (EGF) using HepaRG (AID 2283489). In short, it runs like this: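 EGF expression changes in human HepaRG cells are scored by bidirectional fitting relative to 0.5% DMSO controls. Chemicals are tested at eight half-log concentrations up to 100 uM for 48 h in serum-free induction medium.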

Read-out in test [6]: Early growth response protein 1 (EGR1) transcription factor, EGR1 (gene 1958)
Briefly: LTEA_HepaRG_EGR1: Life Technologies and Expression Analysis (LTEA) Assay for Early growth response protein 1 (EGR1) transcription factor using HepaRG (AID 2283490). In short, it runs like this: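 EGR1 transcript levels quantified by qRT-PCR (Fluidigm arrays) against three housekeeping genes after 48 h chemical exposure of HepaRG cells. Eight-point half-log series topping at 100 uM, 0.5% DMSO vehicle, analyzed for gain or loss.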

Read-out in test [7]: Ezrin (EZR), EZR (gene 7430)
Briefly: LTEA_HepaRG_EZR: Life Technologies and Expression Analysis (LTEA) Assay for Ezrin (EZR) using HepaRG (AID 2283491). The procedure, abridged:
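Differentiated human HepaRG cells, 48 h after plating, were exposed in serum-free induction medium for 48 hours to eight half-log concentrations up to 100 uM in 0.5% DMSO. EZR mRNA was measured by TaqMan qRT-PCR, normalized to ACTB, GAPDH and POLR2A, and fitted bidirectionally against DMSO.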

Read-out in test [8]: Cytochrome P450 3A7 (Homo sapiens) (UniProt P24462)
Briefly: LTEA_HepaRG_CYP3A7: Life Technologies and Expression Analysis (LTEA) Assay for CYP3A7 using HepaRG (AID 2283492). The procedure, abridged: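 Cells were thawed, plated, cultured 48 h, then treated for a further 48 h with chemicals (eight-point half-log series from 100 uM, 0.5% DMSO). RNA was isolated and CYP3A7 expression quantified by qRT-PCR normalised to ACTB, GAPDH and POLR2A.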

Read-out in the next test: CYP3A5 (gene 1577)
Kind of test: LTEA_HepaRG_CYP3A5: Life Technologies and Expression Analysis (LTEA) Assay for CYP3A5 using HepaRG (AID 2283493). The procedure, abridged:
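Readout was CYP3A5 mRNA by qRT-PCR. HepaRG cultures were exposed for 48 h in serum-free induction medium to chemicals at up to 100 uM, and responses were fitted in both directions relative to DMSO vehicle.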

Read-out in test [9]: Fatty Acid-Binding Protein 1 (FABP1), FABP1 (gene 2168)
Kind of test: LTEA_HepaRG_FABP1: Life Technologies and Expression Analysis (LTEA) Assay for Fatty Acid-Binding Protein 1 (FABP1) using HepaRG (AID 2283494). In short, it runs like this: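 FABP1 expression by TaqMan qRT-PCR, normalised to three housekeeping genes, in HepaRG cells after 48 h chemical treatment. Eight-point half-log series topping at 100 uM in 0.5% DMSO, duplicates; gain or loss fitted relative to vehicle.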

Read-out in test [10]: Cytochrome P450 4A22 (Homo sapiens) (UniProt Q5TCH4)
Briefly: LTEA_HepaRG_CYP4A22: Life Technologies and Expression Analysis (LTEA) Assay for Cytochrome P450 4A22 (CYP4A22) using HepaRG (AID 2283495). In short, it runs like this:
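Cryopreserved HepaRG cells, plated and cultured 48 h, then switched to serum-free induction medium and treated 48 h (duplicates, up to 100 uM, half-log steps, 0.5% DMSO). Expression change of CYP4A22 was fitted bidirectionally against vehicle.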

Read-out in test [11]: Cytochrome P450 7A1 (Homo sapiens) (UniProt P22680)
Kind of test: LTEA_HepaRG_CYP7A1: Life Technologies and Expression Analysis (LTEA) Assay for Cytochrome P450 7A1 (CYP7A1) using HepaRG (AID 2283496). In short, it runs like this:
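Using 0.5% DMSO as vehicle and baseline, chemicals were tested in duplicate over an 8-point range from 100 uM on HepaRG cells for 48 h; qRT-PCR signals were normalised to ACTB, GAPDH and POLR2A.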

Read-out in test [12]: Glutathione S-Transferase (GSTA2), GSTA2 (gene 2939)
Briefly: LTEA_HepaRG_GSTA2: Life Technologies and Expression Analysis (LTEA) Assay for Glutathione S-Transferase (GSTA2) using HepaRG (AID 2283497). In short, it runs like this: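 GSTA2 transcript levels came from Fluidigm TaqMan qRT-PCR normalized to three housekeeping genes, fitted in both directions against DMSO. HepaRG cultures received chemicals for 48 h in serum-free induction medium (0.5% DMSO), 8 half-log concentrations up to 100 uM, duplicate.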

Read-out in test [13]: Glutamate-cysteine ligase catalytic (GCLC), GCLC (gene 2729)
Briefly: LTEA_HepaRG_GCLC: Life Technologies and Expression Analysis (LTEA) Assay for Glutamate-cysteine ligase catalytic (GCLC) using HepaRG (AID 2283498). In short, it runs like this:
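Expression by TaqMan qRT-PCR, normalized to three housekeeping genes (ACTB, GAPDH, POLR2A), with up- or down-regulation fitted against DMSO. HepaRG cells dosed in duplicate for 48 h with 8 half-log concentrations up to 100 uM, vehicle 0.5% DMSO.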

Read-out in test [14]: growth arrest and DNA damage 45 (GADD45G), GADD45G (gene 10912)
Kind of test: LTEA_HepaRG_GADD45G: Life Technologies and Expression Analysis (LTEA) Assay for growth arrest and DNA damage 45 (GADD45G) using HepaRG (AID 2283499). In short, it runs like this: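 Human hepatic HepaRG line treated 48 h with chemicals (eight concentrations, half-log steps from 100 uM); transcript induction or repression of GADD45G scored by qRT-PCR versus DMSO vehicle.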

Read-out in test [15]: Glutamate-cysteine ligase regulatory (GCLM), GCLM (gene 2730)
Kind of test: LTEA_HepaRG_GCLM: Life Technologies and Expression Analysis (LTEA) Assay for Glutamate-cysteine ligase regulatory (GCLM) using HepaRG (AID 2283500). In short, it runs like this:
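In this multiplexed HepaRG gene-expression assay, GCLM mRNA change after 48 h treatment (8 concentrations, max 100 uM) was scored against DMSO by bidirectional curve fitting.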

The source made the active and inactive calls. How the source made its calls: active means hit-call score of the fitted dose curve at least 0.9, where 1 is the maximum; inactive means score below 0.9.

Sequence of Cytochrome P450 2C19 (Homo sapiens) (P33261 whole entry, looked up): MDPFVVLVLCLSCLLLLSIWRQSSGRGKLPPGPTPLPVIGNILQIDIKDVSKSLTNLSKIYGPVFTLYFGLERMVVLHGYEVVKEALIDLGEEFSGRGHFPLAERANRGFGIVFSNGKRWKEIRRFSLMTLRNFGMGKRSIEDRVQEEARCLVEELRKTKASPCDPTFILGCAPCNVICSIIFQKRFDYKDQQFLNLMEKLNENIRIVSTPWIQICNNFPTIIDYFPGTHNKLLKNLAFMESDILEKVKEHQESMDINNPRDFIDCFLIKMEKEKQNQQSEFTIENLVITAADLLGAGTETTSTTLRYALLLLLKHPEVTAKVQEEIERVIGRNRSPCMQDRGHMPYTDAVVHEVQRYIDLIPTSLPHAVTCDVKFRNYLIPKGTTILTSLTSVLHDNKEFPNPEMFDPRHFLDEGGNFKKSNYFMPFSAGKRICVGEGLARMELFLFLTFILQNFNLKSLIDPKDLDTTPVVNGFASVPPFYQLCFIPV
Sequence of Cytochrome P450 3A7 (Homo sapiens) (P24462 whole entry, looked up): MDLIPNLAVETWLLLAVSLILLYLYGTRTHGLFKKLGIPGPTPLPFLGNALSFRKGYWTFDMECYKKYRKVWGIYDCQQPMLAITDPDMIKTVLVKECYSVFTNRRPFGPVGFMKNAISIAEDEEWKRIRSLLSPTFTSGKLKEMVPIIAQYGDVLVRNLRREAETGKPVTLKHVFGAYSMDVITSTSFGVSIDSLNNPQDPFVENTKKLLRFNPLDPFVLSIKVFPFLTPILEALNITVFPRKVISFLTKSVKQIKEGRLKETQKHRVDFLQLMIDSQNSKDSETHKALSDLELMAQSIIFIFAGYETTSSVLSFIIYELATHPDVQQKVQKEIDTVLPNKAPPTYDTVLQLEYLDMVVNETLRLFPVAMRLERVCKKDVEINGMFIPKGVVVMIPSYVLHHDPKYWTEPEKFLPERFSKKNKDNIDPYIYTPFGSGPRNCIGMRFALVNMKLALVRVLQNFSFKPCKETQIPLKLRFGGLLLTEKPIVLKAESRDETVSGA
Sequence of Cytochrome P450 3A4 (Homo sapiens) (P08684 whole entry, looked up): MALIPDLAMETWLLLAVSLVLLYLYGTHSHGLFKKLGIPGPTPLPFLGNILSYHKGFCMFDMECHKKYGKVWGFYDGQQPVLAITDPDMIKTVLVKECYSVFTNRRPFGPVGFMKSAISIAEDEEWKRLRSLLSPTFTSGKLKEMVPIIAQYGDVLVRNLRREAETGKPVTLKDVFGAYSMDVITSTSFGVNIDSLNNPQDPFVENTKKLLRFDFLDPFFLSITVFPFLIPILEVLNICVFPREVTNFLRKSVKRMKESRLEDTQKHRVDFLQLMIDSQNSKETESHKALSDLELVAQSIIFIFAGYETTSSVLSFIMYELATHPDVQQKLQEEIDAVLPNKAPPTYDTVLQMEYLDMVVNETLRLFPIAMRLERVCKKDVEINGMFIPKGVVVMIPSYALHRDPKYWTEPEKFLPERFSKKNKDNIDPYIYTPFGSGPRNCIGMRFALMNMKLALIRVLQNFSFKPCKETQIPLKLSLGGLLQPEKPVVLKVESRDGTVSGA

With `CCCCC(CC)COC(=O)c1ccc(C(=O)OCC(CC)CCCC)c(C(=O)OCC(CC)CCCC)c1` (centres undefined), the call (in test [1]; in test [2]; with CYP2C8 (gene 1558); with CYP2C9 (gene 1559); with CYP2E1 (gene 1571); in the test with CYP4A11 (gene 1579)) was inactive. In addition, the outcome in test [3], in [4], in test [5], in test [6], in test [7] and in [8] was inactive. Moreover, the compound was called inactive (in the test with CYP3A5 (gene 1577); in test [9]; in [10]; in test [11]; in [12]; in [13]). Besides, the result in [14] and in test [15] was inactive.
For `Nc1ccc(Oc2ccc(N)cc2)cc1`, the values for the AC50 in test [1] and in test [9] were 67 µM (active) and 50 µM (active), respectively. Moreover, the compound was classed as inactive (in test [2]; with CYP2C8 (gene 1558); with CYP2C9 (gene 1559); in the test with CYP2E1 (gene 1571); with CYP4A11 (gene 1579); in test [3]). Moreover, the result (in test [4]; in [5]; in [6]; in [7]; in test [8]; with CYP3A5 (gene 1577)) was inactive. Besides, the outcome in test [10], in test [11], in test [12], in test [13], in test [14] and in [15] was inactive.
For the compound `ClCCOCCCl`, the result (in test [1]; in test [2]; with CYP2C8 (gene 1558); with CYP2C9 (gene 1559); with CYP2E1 (gene 1571); with CYP4A11 (gene 1579)) was inactive. Further, the result in test [3], in test [4], in test [5], in test [6], in test [7] and in test [8] was inactive. The call in test [9], in test [10], in test [11], in test [12], in test [13] and in test [14] was inactive. Also, the compound was called inactive in [15].
